# Experimental data from PubChem BioAssay (NCATS).
# Values joined by “and” are separate entries in the source; they are usually repeats but may differ in a detail not shown here. Equal values may be shown once. Values without a mark were called inactive. Inconclusive results are not listed. Entries that show only a call come without a potency. Active and inactive are the calls of the source. Unless noted, calls come from the whole dose curve; as a rule, active = well fitted curve in the direction sought with a large enough effect; inconclusive = small, poorly fitted or top-dose-only effect, or another doubt; inactive = no such curve, though single readings can be large; an effect the other way counts as inactive or inconclusive.
# How the values were obtained:
# [1] = Cell Viability - BJ (AID 421; calls by dose curve;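 note: potency is the fitted concentration of half-maximal effect; cells exposed to compound for 40 hours at 37 °C before readout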); conditions: BJ fibroblast viability, qHTS
# In short: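 Quantitative HTS: ATP depletion in BJ cells after 40 hr compound exposure in complete culture medium, detected with CellTiter-Glo; AC50 from standard Hill fits.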
# [2] = Cell Viability - Jurkat (AID 426;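 active = dose-dependent loss of cell ATP signal giving a full or clear fitted curve, ranked by lower potency value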;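 note: potency is the fitted concentration of half-maximal effect; cells exposed to compound for 40 hours at 37 °C before ATP read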); conditions: qHTS
# In short: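 Seed 5000 Jurkat E6-1 cells/well; add compound; incubate 40 hr at 37 °C; add CellTiter-Glo; wait 20 min at room temperature; read luminescence. Fit concentration-response with Hill equation for AC50.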
# [3] = Cell Viability - Hek293 (AID 427;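 active = compounds whose dose-response curve shows a full or clear partial loss of cell viability, called from curve shape rather than a numeric limit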;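 note: potency is the fitted concentration of half-maximal effect; cells exposed to compound for 40 hours at 37 °C before reading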); conditions: qHTS
# In short: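 AC50 values derive from Hill-modelled concentration-response of ATP-based luminescence, normalized between DMSO-only and 100 uM tamoxifen controls. Cells were exposed in complete culture medium for 40 hr at 37 °C before detection.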
# [4] = Cell Viability - HepG2 (AID 433; calls by dose curve;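 note: potency is the fitted concentration of half-maximal effect; cells exposed to compound for 40 hours; potency for ATP loss meaning cytotoxicity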); conditions: qHTS
# In short: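 HepG2 cells, 1500 per well, treated 40 hr at 37 °C in complete medium; viability from intracellular ATP by CellTiter-Glo luminescence. Normalized to DMSO and 100 uM tamoxifen; AC50 from Hill fit of qHTS concentration-response.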
# [5] = Cell Viability - MRC5 (AID 434; calls by dose curve;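 note: potency is the fitted concentration of half-maximal effect; cells exposed to compound for 40 hours at 37 °C; potency reflects cytotoxicity seen as loss of intracellular ATP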); conditions: MRC5 lung fibroblast viability, qHTS
# In short: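 MRC5 normal human lung fibroblasts (1500/well) were treated with compounds for 40 hr at 37 °C in complete medium, and viable cells were measured as intracellular ATP by CellTiter-Glo luminescence. AC50 came from Hill fits, normalized to DMSO and 100 uM tamoxifen.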
# [6] = Cell Viability - SK-N-SH (AID 435; calls by dose curve;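 note: potency is the fitted concentration of half-maximal effect; compound exposure lasted 40 h at 37 °C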); conditions: SK-N-SH neuroblastoma cell viability qHTS
# In short: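 SK-N-SH neuroblastoma cells (1500/well) treated 40 h at 37 °C in complete medium; viability read as cellular ATP by CellTiter-Glo luminescence. Normalized to DMSO and 100 uM tamoxifen; AC50 from Hill fits of qHTS concentration-response.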
# [7] = Cell Viability - HUV-EC-C (AID 542); conditions: HUV-EC-C endothelial cell viability, qHTS; series mostly up to 92.2 µM;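 note: cells exposed to compound for 40 hours; nearly all actives have a fitted effect of over 35% in size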
# In short: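 Decrease in cellular ATP, quantified by luciferase luminescence, reflects toxicity in normal human vascular endothelial HUV-EC-C cells given compound for 40 hr in complete culture medium. Values are AC50s from concentration-response curves.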
# [8] = Cellular Toxicity (caspase-3) HepG2 (AID 654); conditions: HepG2 caspase-3 activation, luminescence, 0% = DMSO only, 100% = tamoxifen; series mostly up to 92.2 µM;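 note: cells exposed to compound for 16 hours before reading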
# In short: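 qHTS, HepG2, 1500 cells/well, complete medium; cpd 16 h 37 °C; Caspase-Glo 3/7, 20 min RT; lum. Norm: DMSO vs 100 uM tamoxifen; AC50 Hill fit.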
# [9] = Cellular Toxicity (caspase-3) HUV-EC-C (AID 656); conditions: HUV-EC-C cells, caspase-3 activation (apoptosis), vehicle = 0, 100 µM tamoxifen = 100%; series mostly up to 92.2 µM
# In short: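 HUV-EC-C cells (1000/well) in complete medium, compound-treated 16 h at 37 °C; caspase-3/7 activity read by Caspase-Glo 3/7 luminescence. Normalized to DMSO (basal) and 100 uM tamoxifen (100%); AC50 from Hill-equation concentration-response fits.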
# [10] = Cellular Toxicity (caspase-3) BJ (AID 658); conditions: BJ fibroblasts, luminescence, normalized: DMSO 0%, staurosporine 100%; series mostly up to 91.7 µM;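 note: cells exposed to compound for 16 hours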
# In short: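 Luminescent aminoluciferin-substrate cleavage reports caspase 3/7 activity in normal human BJ fibroblasts after 16 hr compound exposure at 37 °C. Normalized to DMSO (basal) and 10 uM staurosporine (100%); AC50 from Hill fit of concentration-response.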
# [11] = Cellular Toxicity (caspase-3) Mesangial (AID 660); conditions: mesangial cells, normalized: DMSO 0%, 100 µM tamoxifen 100%; series mostly up to 91.7 µM;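 note: cells exposed to compound for 16 h before the caspase read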
# In short: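 Concentration-response qHTS: compound-induced rise in caspase 3/7 luminescence in human mesangial cells after 16 h, normalized to DMSO and 100 uM tamoxifen controls.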
# [12] = Cellular Toxicity (caspase-3) SK-N-SH (AID 661); conditions: SK-N-SH caspase-3 activation, qHTS; series mostly up to 91.7 µM;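 note: cells exposed to compound for 16 hours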
# In short: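 Caspase 3/7 activation is measured as a luminescence increase from aminoluciferin released by substrate cleavage in SK-N-SH cells after 16 hr compound treatment; values are AC50 from concentration-response curves.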
# [13] = Cellular Toxicity (caspase-3) H-4-II-E (AID 663); conditions: H-4-II-E rat hepatoma; Potency: caspase-3 activation; series mostly up to 92.2 µM;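 note: cells exposed to compound for 16 hr before readout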
# In short: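 Luminescence from caspase-cleaved aminoluciferin substrate, read 20 min after reagent addition, reports caspase 3/7 activation in rat H-4-II-E cells after 16 hr compound exposure. Normalized to DMSO (basal) and 100 uM tamoxifen (100%); AC50 from Hill fits.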
# [14] = Cellular Toxicity (caspase-3) N2a (AID 665); conditions: N2a cells, luminescence, normalized: DMSO 0%, 10 µM staurosporine 100%; series mostly up to 92.2 µM;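 note: compound exposure lasted 16 h at 37 °C before readout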
# In short: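 Plated mouse neuroblastoma N2a cells received titrated compounds for 16 h in complete medium. Caspase activity was then detected with a peptide-aminoluciferin luminescent reagent.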
# [15] = Cell Viability - LYMP1-002 - Assay at 16 hr (AID 948); conditions: LYMP1-002 lymphoblastoid cell viability; series mostly up to 92.2 µM
# In short: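 LYMP1-002 human lymphoblastoid cells, 2500/well, were treated with compounds for 16 hr at 37 C in complete medium. Viability was read as intracellular ATP by CellTiter-Glo luminescence, and AC50 was derived from a Hill fit to concentration-response data.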
# [16] = MultiTox-Fluor Cytotoxicity Assay - LYMP1-003 - Dead Cells (AID 961); conditions: LYMP1-003 lymphoblastoid cells, dead-cell protease fluorescence; series mostly up to 92.2 µM; note: nearly all actives have a fitted effect of over 70% in size; note: potency is the fitted concentration of half-maximal effect
# In short: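 Acute toxicity is scored as increased dead-cell protease activity in human lymphoblastoid LYMP1-003 cells after 16 h compound exposure in complete culture medium. Activity is normalized to DMSO basal and 15 uM tetraoctylammonium bromide as full response.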
# [17] = Cell Viability - LYMP2-023 (AID 975); conditions: LYMP2-023 lymphoblastoid cell viability; series mostly up to 92.2 µM;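 note: cellular ATP measured by luciferase luminescence as viability proxy; cells exposed to compound for 24 hours at 37 °C; nearly all actives have a fitted effect of over 55% in size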
# In short: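 Concentration-dependent drop in intracellular ATP measures acute cytotoxicity in a human lymphoblastoid line treated for 24 hours in complete culture medium. AC50 values are taken from Hill-equation fits of qHTS data.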
# [18] = Cell Viability - LYMP2-008 (AID 980); conditions: LYMP2-008 lymphoblastoid cell viability, qHTS; series mostly up to 92.2 µM; note: nearly all actives have a fitted effect of over 60% in size; note: potency is the fitted concentration of half-maximal effect
# In short: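 Acute cytotoxicity is scored as concentration-dependent loss of cellular ATP in a human lymphoblastoid line after 24 hr treatment at 37 C. ATP is quantified by luciferase luminescence.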
# [19] = qHTS Assay for Identification of Small Molecule Inducers of Hypoxia Response (AID 2120; active = well fitted curve in the direction sought with a large enough effect in the signal ratio, with a control signal flat, not every such curve was filed as active; the % refers to the signal ratio); conditions: hypoxia response reporter cells, beta-lactamase ratio readout; series mostly up to 104 µM
# In short: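 Induction of beta-lactamase reporter activity was measured in CellSensor HRE-bla ME-180 cells after 17 h compound treatment at 37 degrees C, using CCF4 substrate and the 460nm/530nm emission ratio to derive AC50 values.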
# [20] = qHTS assay for cell viability of HEK293 cells (AID 743288); conditions: ATP luminescence (CellTiter-Glo), 18 h, hits give low values; note: nearly all actives have a fitted effect of over 50% in size
# In short: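 Parental HEK293 cells, 2,000 per well, preincubated at least 5 h at 37 C, then exposed to compounds in DMSO for 18 h at 37 C. Viability by CellTiter-Glo ATP luminescence after 30 min at room temperature.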
SMILES,Potency [1] [µM],Potency [2],Potency [3] [µM],Potency [4] [µM],Potency [5] [µM],Potency [6] [µM],Potency [7],outcome [8],outcome [9],outcome [10],outcome [11],Potency [12],Potency [13],outcome [14],outcome [15],Potency [16],Potency [17],Potency [18],Potency [19],max response [20]
Clc1ccc(Cl)c(Cl)c1,> 92,> 92 µM,> 92,> 92,> 92,> 92,inactive,inactive,inactive,inactive,inactive,inactive,inactive,inactive,inactive,inactive,inactive,inactive,inactive,9.56% and -10%
C=C(C)CCl,> 92,> 92 µM,> 92,> 92,> 92,> 92,inactive,inactive,inactive,inactive,inactive,inactive,inactive,inactive,inactive,inactive,inactive,inactive,inactive,-1.82%
CCC(Cl)[N+](=O)[O-] (stereo not given),> 92,> 92 µM,> 92,> 92,> 92,> 92,inactive,inactive,inactive,inactive,inactive,inactive,inactive,inactive,inactive,inactive,inactive,inactive,inactive,-3.51%
OCCBr,> 92,> 92 µM,> 92,> 92,> 92,> 92,inactive,inactive,inactive,inactive,inactive,inactive,inactive,inactive,inactive,inactive,inactive,inactive,inactive,5.14%
Nc1cc(Cl)cc(Cl)c1,> 92,> 92 µM,> 92,> 92,> 92,> 92,inactive,inactive,inactive,inactive,inactive,inactive,inactive,inactive,inactive,inactive,inactive,inactive,inactive,5.59%
NC1CCC(CC2CCC(N)CC2)CC1 (stereo not given),> 92,> 92 µM,> 92,> 92,> 92,> 92,inactive,inactive,inactive,inactive,inactive,inactive,inactive,inactive,inactive,inactive,inactive,inactive,inactive,7.87% and 2.31%
CCOP(=O)(OCC)OCC,> 92,> 92 µM,> 92,> 92,> 92,> 92,inactive,inactive,inactive,inactive,inactive,inactive,inactive,inactive,inactive,inactive,inactive,inactive,inactive,5.7% and 3.95%
ClCC(Cl)CCl,> 92,> 92 µM,> 92,> 92,> 92,> 92,inactive,inactive,inactive,inactive,inactive,inactive,inactive,inactive,inactive,inactive,inactive,inactive,inactive,-3.69% and -5.22%
Oc1cc(Cl)ccc1Cl,> 92,> 92 µM,> 92,> 92,> 92,> 92,inactive,inactive,inactive,inactive,inactive,inactive,inactive,inactive,inactive,inactive,inactive,inactive,inactive,5.28% and -9.5%
CN=C=O,> 92,> 92 µM,> 92,> 92,> 92,> 92,inactive,inactive,inactive,inactive,inactive,inactive,inactive,inactive,inactive,inactive,inactive,inactive,inactive,3.09%
O=Cc1ccc2c(c1)OCO2,> 92,> 92 µM,> 92,> 92,> 92,> 92,inactive,inactive,inactive,inactive,inactive,inactive,inactive,inactive,inactive,inactive,inactive,inactive,inactive,-0.123%
C=CC(=O)OCC(CC)CCCC (stereo not given),> 92,> 92 µM,> 92,> 92,> 92,> 92,inactive,inactive,inactive,inactive,inactive,inactive,inactive,inactive,inactive,inactive,inactive,inactive,inactive,1.71% and -12.5%
Nc1cc(Cl)ccc1Cl,> 92,> 92 µM,> 92,> 92,> 92,> 92,inactive,inactive,inactive,inactive,inactive,inactive,inactive,inactive,inactive,inactive,inactive,inactive,inactive,7.64%
CC(Cl)CCl (stereo not given),> 92,> 92 µM,> 92,> 92,> 92,> 92,inactive,inactive,inactive,inactive,inactive,inactive,inactive,inactive,inactive,inactive,inactive,inactive,inactive,-4.06%
Cc1ccc(N)c(N)c1,> 92,9.63 µM (active),> 92,> 92,> 92,> 92,inactive,inactive,inactive,inactive,inactive,inactive,inactive,inactive,inactive,15.8 µM (active),inactive,39.8 µM (active),inactive,-20.1%
CCOP(=S)(OCC)SCCSCC,> 92,> 92 µM,> 92,> 92,> 92,> 92,inactive,inactive,inactive,inactive,inactive,inactive,inactive,inactive,inactive,inactive,inactive,inactive,inactive,-9.57% and -7.92%
O=[N+]([O-])c1ccc(Cl)cc1,> 92,> 92 µM,> 92,> 92,> 92,> 92,inactive,inactive,inactive,inactive,inactive,inactive,inactive,inactive,inactive,inactive,inactive,inactive,inactive,7.34% and -5.17%
CCOS(C)(=O)=O,> 92,> 92 µM,> 92,> 92,> 92,> 92,inactive,inactive,inactive,inactive,inactive,inactive,inactive,inactive,inactive,inactive,inactive,inactive,inactive,-14.8%
Cl/C=C\Cl,> 92,> 92 µM,> 92,> 92,> 92,> 92,inactive,inactive,inactive,inactive,inactive,inactive,inactive,inactive,inactive,inactive,inactive,inactive,inactive,-1.83%
CC(Cl)(Cl)Cl,> 92,> 92 µM,> 92,> 92,> 92,> 92,inactive,inactive,inactive,inactive,inactive,inactive,inactive,inactive,inactive,inactive,inactive,inactive,inactive,6.17% and -1.09%
O=C(Cl)OCc1ccccc1,> 92,> 92 µM,> 92,> 92,> 92,> 92,inactive,inactive,inactive,inactive,inactive,inactive,inactive,inactive,inactive,inactive,inactive,inactive,inactive,-3.33%
CCCCCCCCCCCOC(=O)c1ccccc1C(=O)OCCCCCCCCCCC,> 92,> 92 µM,> 92,> 92,> 92,> 92,inactive,inactive,inactive,inactive,inactive,inactive,inactive,inactive,inactive,inactive,inactive,inactive,inactive,3%
Cc1ccccc1[N+](=O)[O-],> 92,> 92 µM,> 92,> 92,> 92,> 92,inactive,inactive,inactive,inactive,inactive,inactive,inactive,inactive,inactive,inactive,inactive,inactive,inactive,6.42%
